Only some compounds are listed: those with a hit (about 2.7% of all), similar ones and a draw of the others.
INS-1E GSIS act – GLuc luminescence reporter in INS-1E cells, primary screen for activators of glucose-dependent secretion of insulin; 0.61% of 370,000 active; AID 743287; INS-1E GLuc reporter insulin secretion, 2-3 h; activation, % at 16.6 µM;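 active = lowest replicate activation of at least 40%, so every replicate reaches that level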;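 note: 0% = median of neutral control wells and 100% = median of IBMX positive control wells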
F508del corr – correctors of CFTR F508del function in bronchial epithelial cells. CFBE cells, YFP halide quenching; stimulated with forskolin plus potentiator P3; % fluorescence drop versus neutral controls. activity (quench increase), % at 7.58 µM. 0.36% of 350,000 active;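 active = mean added fluorescence quench of at least 8% versus neutral control, with both replicates also reaching 8%; inconclusive = only one of the mean or replicate conditions met; inactive = mean below 8% and not both replicates reaching 8%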;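 note: cells transiently co-express mutant CFTR-F508del with the halide-sensitive YFP; corrector assay measuring rescue of mutant channel to the surface after 24 h compound exposure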
Env fusion inh – blocks HIV Env-driven cell-cell fusion; AID 651610; 1.1% of 360,000 active; inhibition, % at 12.3 µM; HeLa-JRFL Env/CEM21 cell fusion, luciferase;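 active = mean replicate inhibition score of at least 50 and every replicate individually at or above 50; inconclusive = only one of the two criteria met; inactive = mean below 50 and not all replicates reaching 50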;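 note: 0% = plate neutral controls and 100% = maraviroc near 300 nM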
MITF act – MITF TRPM1 promoter activation in melanoma cells | SK-MEL-5 TRPM1-promoter luciferase, 24 h; % of positive control, neutral wells = 0 | activation, % at 12.5 µM | 0.75% of 300,000 active | AID 588334;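 active = mean activation of at least 80% with every replicate also reaching 80%; inconclusive = mean reaches 80% but some replicate falls short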;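 note: 0% = neutral control wells and 100% = parthenolide positive control wells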
Wnt act – activators of Wnt/beta-catenin signaling; Wnt/beta-catenin reporter cell assay, activator, plate reader; activation, % at 9.35 µM; 1.2% of 300,000 active; AID 743398; in the data active = activation above about 30%, passing the limit was not always enough; inconclusive = no clear call, values can overlap the other calls;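 note: 0% = neutral control wells and 100% = positive control wells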
Active calls of the source: *; ? = inconclusive; . = no result shown; ! = repeats disagree; [ ] = dose if it differs, or a comment.

SMILES | INS-1E GSIS act | F508del corr | Env fusion inh | MITF act | Wnt act
Cc1cc(Sc2nnc(N)s2)c2ccccc2n1 | 0 | 4 | 53 | . | -9
Cc1cc(-n2nc3ccccc3n2)c(O)c([N+](=O)[O-])c1 | 1 | -1 | -11 | . | -1
Cc1ccc(-n2nnc(-c3ccnc4ccccc34)n2)cc1 | 10 | 0 | -270 | 94* | 40*
O=c1oc(-c2ccccc2)nc2sc3c(c12)CCCC3 | 2 | . | . | 58 | .
CCCc1nc2oc3ccccc3c(=O)c2c(=O)n1-c1ccc(C)cc1 | 2 | 0 | -119 | . | 49*
COc1ccc(/C=N/N2CCN(C)CC2)cc1O | 11 | . | . | -3 | .
Cc1ccc(C(C)C)c(OCCCNCc2cccnc2)c1 | -3 | 3 | 14 | -13 | -1
O=C(CCl)N=c1sccn1Cc1ccccc1Cl | 61* | -17 | 134* | -24 | 6
O=C(COC(=O)c1cccc(NC(=O)c2ccco2)c1)c1ccc(Br)cc1 | . | . | -25 | . | 43*
CCOC(=O)Cn1c(=NC(=O)c2sc3ccccc3c2Cl)sc2cc(S(N)(=O)=O)ccc21 | 71* | . | 34 | 11 | -12
Cc1ccc2cc(CCNC(=O)CCCc3ccccc3)c(=O)[nH]c2c1 | . | 1 | 9 | -12 | -3
CSc1ccc2nnc(-c3cccc(F)c3)n2n1 | 53* | . | -24 | 1 | .
C[C@@H]1CN([C@@H](C)CO)C(=O)Cc2cc(NC(=O)Nc3ccccc3)ccc2O[C@@H]1CN(C)C(=O)Nc1ccc(F)cc1 | -5 | -3 | 19[16.7 µM] | . | .
COc1ccc(NC(=O)Nc2ccc3c(c2)CCC3)cc1 | 10 | 1 | -35 | 105* | 13
Nc1ccc(S(=O)(=O)c2ccc(N3CCOCC3)c(N)c2)cc1 | . | -1 | 81* | . | -22
COc1cccc(C(=O)COC(=O)c2cccs2)c1 | -7 | -2 | -14 | 43 | 39*
CCCNC(=O)N1[C@@H](CO)[C@H](c2ccccc2)C12CN(C(=O)c1cccnc1)C2 | 9 | . | . | . | .
COc1ccc(Nc2nc(-c3ccc(OC)cc3)c(CCC(=O)O)s2)cc1 | -2 | -2 | 10 | -2 | 2
CCN(Cc1ccc(OC)c(F)c1)C(C)C(=O)Nc1ccc(S(=O)(=O)N2CCCC2)cc1 (stereo not given) | -2 | 6 | 57* | -7 | -5
O=C(NCc1ccccc1)[C@@H]1CCCN1C(=O)[C@@H]1CCCN1C(=O)c1cccc2ccccc12 | -11 | -2 | 75* | . | -4
CO[C@@H]1CN(C)C(=O)c2ccc(NC(=O)Nc3ccccc3F)cc2OC[C@H](C)N(C(C)=O)C[C@@H]1C | -9 | 0 | 13[16.7 µM] | . | .
O=C(N[C@H]1CC[C@@H](CC(=O)N2CCc3ccccc3C2)O[C@@H]1CO)C1CC1 | 7 | -1 | -6[16.7 µM] | . | .
Cc1cc(C)n(C(=O)COc2ccc([N+](=O)[O-])cc2)n1 | 3 | . | 19 | -1 | .
CCOc1ccc(N/C=C/C(=O)c2ccc(C)cc2)c([N+](=O)[O-])c1 | 12 | . | . | 88* | .
Cc1cccc(-c2ncc(S(=O)(=O)C(C)(C)C)c(N)n2)c1 | -2 | 3 | -24 | 94* | 35*
SMILES | INS-1E GSIS act | F508del corr | Env fusion inh | MITF act | Wnt act
COc1ccccc1NC(=O)N[C@H]1C=C[C@H](CC(=O)N[C@@H](C)c2ccccc2)O[C@@H]1CO | 4 | -2 | 0[16.7 µM] | . | .
C[C@@H]1CN([C@H](C)CO)C(=O)c2cc(NC(=O)Nc3ccc(C(F)(F)F)cc3)ccc2O[C@@H](C)CCCCO[C@H]1CN(C)Cc1ccc(C(F)(F)F)cc1 | 26 | 5 | 64*[16.7 µM] | . | .
COc1cccc(-c2nc(NCc3ccccc3)c3ccccc3n2)c1O | 10 | 2 | 7 | -8 | -1
Oc1oc(-c2ccccc2)nc1C=NCc1ccccc1 | . | . | -68 | 103* | 16
CCN(C[C@H]1N[C@@](CC)(C(=O)OC)[C@H]2C(=O)N(Cc3ccccc3)C(=O)[C@@H]12)S(=O)(=O)c1ccc(-c2ccccc2)cc1 | . | 1 | 33 | -1 | -4
O=C(Nc1cccc(F)c1)Nc1cccc(Cl)c1 | -65 | -3 | 11 | 60 | 24
CCc1nc(SCC(=O)Nc2ccccc2C)n[nH]1 | 1 | 1 | -29 | 1 | -1
Cc1nc2ccccc2cc1OCc1ccc(Cl)cc1 | . | . | 27 | . | .
CC12CCC3c4ccc(O)cc4CCC3C1CCC2=O (stereo not given) | 11 | 9.4* | -33 | -4 | -2
COc1ccc(S(=O)(=O)NNC(=O)C23CC4CC(CC(C4)C2)C3)cc1[N+](=O)[O-] | -4 | 0 | 76* | 0 | -2
NC(=O)c1ccccc1N/C=C/C(=O)c1ccc(Cl)cc1 | . | . | -348 | 18 | 1
COc1ccc(NC(=O)N[C@@H]2CC[C@@H](CCNC(=O)c3cc(Cl)cc(Cl)c3)O[C@@H]2CO)cc1 | 21 | -3 | -3[16.7 µM] | . | .
O=C(CCS(=O)(=O)c1ccccc1)NC1CCCCC1 | 9 | -1 | -13 | 105* | 22
C(=C\c1ccccc1)/C=N/Nc1nc2ccccc2s1 | -7 | . | -291 | 101* | ?
Cc1ccsc1C(=O)OCC(=O)c1ccc[nH]1 | 2 | -2 | . | 109* | 38*
Cc1nnc(NCc2ccco2)s1 | . | . | 2 | 5 | -3
COc1c(-c2ccc(O)c(O)c2)oc2cc(O)cc(O)c2c1=O | 70* | 0 | . | 12 | 4
C=CC[C@H](CC(=O)N(CCO)Cc1ccccc1)C(=O)N[C@H](COC(=O)[C@@H](CC=C)CC(=O)OC(C)(C)C)Cc1c[nH]c2ccccc12 | -31 | 1 | 64* | -18 | -8
CC(Cc1cccs1)NC(=O)Nc1ccc(Cl)cc1 (stereo not given) | . | . | -57 | 51 | 58*
CCCOC(=O)C[N+](C)(C)CCOC1CC2CCC1(C)C2(C)C (stereo not given) | -6 | -1 | -3 | 9 | -2
CNC(C)C#Cc1ccc2sc3cccc(OC)c3c(=O)c2c1 (stereo not given) | 12 | 1 | -75 | 9 | 3
COc1ccccc1NC(=O)Nc1ccc2c(c1)nnn2C | . | . | . | 64 | .
O=C(C1CCCCC1)N1CC(=O)N2[C@@H](CO)[C@@H](c3ccc(C#Cc4cccc(F)c4)cc3)[C@@H]2C1 | -2 | 1 | . | . | .
CC(C)NC(=O)Nc1cccc2c1O[C@@H](CN(C)C(=O)NC(C)C)[C@@H](C)CN([C@@H](C)CO)C2=O | 23 | 1 | . | . | .
O=[N+]([O-])c1ccc(NN=Cc2ccc(O)cc2)nc1 | . | 0 | -107 | 44 | 67*

Compound activity deposited in PubChem BioAssay by Broad Institute.
